PubChem BioAssay

Experiments:
[1] = molecular target: Tumor necrosis factor receptor superfamily member 10B (Homo sapiens) (UniProt O14763); assay: caspase-8 TRAIL sensitization, hit retest, confirmation, cell-based, NB7+caspase-8, with/without TRAIL, luminescence panel (AID 651596); conditions: NB7 neuroblastoma + caspase-8, TRAIL sensitization, luminescence viability, with TRAIL, mean of runs, at 10 µM, stronger effect = higher value
[2] = as above; conditions: NB7 neuroblastoma + caspase-8, without TRAIL, luminescence viability, without TRAIL, mean of runs, at 10 µM

Chain of Tumor necrosis factor receptor superfamily member 10B (Homo sapiens) (O14763 whole entry, looked up): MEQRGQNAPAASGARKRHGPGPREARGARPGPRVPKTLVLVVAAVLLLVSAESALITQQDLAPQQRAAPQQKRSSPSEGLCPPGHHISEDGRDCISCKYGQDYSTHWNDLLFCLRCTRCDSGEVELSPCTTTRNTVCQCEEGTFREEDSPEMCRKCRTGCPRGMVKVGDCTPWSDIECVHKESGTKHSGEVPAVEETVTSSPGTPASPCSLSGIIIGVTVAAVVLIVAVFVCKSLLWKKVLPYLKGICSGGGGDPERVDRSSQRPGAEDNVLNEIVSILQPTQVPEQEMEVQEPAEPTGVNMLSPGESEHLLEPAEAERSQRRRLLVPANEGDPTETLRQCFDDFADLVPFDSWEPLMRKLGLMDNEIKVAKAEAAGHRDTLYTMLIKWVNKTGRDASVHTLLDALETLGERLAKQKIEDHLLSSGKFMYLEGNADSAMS

| SMILES | activity [1] | activity [2] |
| --- | --- | --- |
| Clc1ncnc2c1oc1ccccc12 | 82.7% | 60.4% |
| Cc1ccccc1Nc1nc(N)c2ccccc2n1 | 63.9% | 59.8% |
| Cc1cc(Br)ccc1OCCCCNCCO | 28.1% | 41.9% |
| CS(=O)(=O)c1nc(-c2ccc(Br)cc2)cc(-c2ccccc2)c1C#N | 94% | 98.9% |
| CCOc1ccc2nc(NC(=O)c3ccc(C)o3)sc2c1 | 61.1% | 52.9% |
| COc1ccc(-c2cn3ccccc3n2)cc1 | 88% | 87.1% |
| CCCCn1c(NS(=O)(=O)c2ccc(C)cc2)c(S(=O)(=O)c2ccccc2)c2nc3ccccc3nc21 | -5.92% | -15% |
| COc1ccc(-c2cn3ccccc3n2)cc1[N+](=O)[O-] | 50.9% | 53% |
| O=[N+]([O-])c1cc(S(=O)(=O)C(F)(F)F)ccc1Sc1nc2ccccc2[nH]1 | 33.1% | 94.2% |
| COCCNC(=O)c1ccc2c3n(nc2c1)-c1ccccc1CO3 | 67.6% | 82% |
| c1ccc2nc(-c3nc4ccccc4o3)ccc2c1 | 79.6% | 76% |
| Cc1ccc(C(=O)Nc2ccc3c(c2)OCO3)cc1 | 75.8% | 63% |
| CCCOc1ccc(-c2nc(N3CCN(C)CC3)c3ccccc3n2)cc1 | 71% | 67.7% |
| NC(CCc1ccccc1)c1csc(NC(=O)Nc2ccccc2Oc2ccccc2)n1 (stereo unspecified) | 79% | 93% |
| CCCCNC(=O)c1cn(C)c2ccc(S(=O)(=O)N3CC(C)CC(C)C3)cc2c1=O (stereo unspecified) | 42.1% | 41.5% |
| CCN1CCN(Cc2ccc(NC(=O)c3ccc(C)c(NC(=O)c4c[nH]c5cc(C(F)(F)F)ccc5c4=O)c3)cc2C(F)(F)F)CC1 | 98.8% | 98.8% |
| N#Cc1ccc(C(=O)Nc2nc(-c3cccs3)c(C(=O)C(F)(F)F)s2)cc1 | 36.9% | 37% |
| CC1CCC(C(C)C)C(OC(=O)Cn2c(-c3ccccc3)[n+](C)c3ccccc32)C1 (stereo unspecified) | 70.2% | 61.2% |
| CCCCC[C@@H](C)N1C[C@H](COCc2ccccc2)Oc2cc(N3CC[C@H](N(C)C)C3)ccc2S1(=O)=O | 12% | 45.6% |
| NC(=O)c1ccccc1N/C=C/C(=O)c1ccc(F)cc1 | 78.8% | 73% |
| Cc1cc(NCCCn2ccnc2)n2ncc(-c3ccc(Cl)cc3)c2n1 | 45.8% | 48.5% |
| CCCC(=O)Nc1ccc(C(=O)N/N=C/c2ccc[nH]2)cc1 | 98.5% | 97.8% |
| CCn1c(=O)c([N+](=O)[O-])c(Cl)c2ccccc21 | 83.6% | 70.1% |
| CC(C)OC(=O)Nc1ccc2c(c1)N(C(=O)N1CCN(C)CC1)c1ccccc1CC2 | 86.2% | 84.2% |
| COc1ccc(-n2nc3cc(C)c(NC(C)=O)cc3n2)cc1 | 71.8% | 75.7% |
| C#CCSc1nnc(-c2sc(-c3ccccc3)nc2C)n1C | 84.7% | 90% |

| SMILES | activity [1] | activity [2] |
| --- | --- | --- |
| Cc1ccc(NC(=O)CSc2ccc(-c3ccc4c(c3)OCO4)nn2)cc1F | 39% | 44.9% |
| Cc1c(C)c2ccc(OCC(=O)Nc3nccs3)cc2oc1=O | 58.4% | 57.8% |
| COc1ccc(C2C(C(=O)N3CCC(C)CC3)c3ccccc3C(=O)N2C)cc1 (stereo unspecified) | 67.2% | 68.5% |
| Cc1cccnc1Nc1nc(-c2ccccn2)cs1 | 38.4% | 63.1% |
| CSC(=Nc1ccccc1)N=C(SCc1ccccc1)N(C)C | 96.8% | 98.5% |
| O=C(Nc1nnc(SCC(=O)N2CCOCC2)s1)c1ccccc1 | 80% | 77.4% |
| O=C(CCl)N(CCCNC(=O)C(F)(F)F)c1ccc([N+](=O)[O-])cc1 | 98.5% | 98.3% |
| CC(C)(C)c1ccc(C(=O)O/N=C(\N)Cc2cccs2)cc1 | 98.6% | 77.5% |
| CNc1nc(N/N=C/c2cc([N+](=O)[O-])ccc2F)nc(Nc2ccccc2)n1 | 71.5% | 86.5% |
| O=S1(=O)CC(c2ccccc2)=NN=C(c2ccccc2)C1 | 79% | 75.8% |
| CCc1ccc(-n2nc3cc(C)c(N)cc3n2)cc1 | 64.4% | 51.1% |
| O=C(CSc1nnc(-c2ccccc2Cl)o1)Nc1ccccn1 | 68.8% | 74% |
| CN(C)C(=O)N1CCN(c2nc(-c3ccccc3)cs2)CC1 | 43.7% | 48.5% |
| O=C(N/N=C/c1ccc(-c2cccc(C(F)(F)F)c2)o1)c1cccc(F)c1 | 62.7% | 50.6% |
| CC(=O)c1ccccc1OCC(O)CN1CCN(CCN2C(=O)c3cccc4cccc(c34)C2=O)CC1 (stereo unspecified) | 45.6% | 16.4% |
| CN(C)c1ccc(-c2nc3ccccc3n2C)cc1 | 92.3% | 89.8% |
| CCOC(=O)c1c(C)nc2c3ccccc3ccn12 | 51.9% | 58.9% |
| S=c1[nH]ncn1/N=C/c1ccc(N2CCOCC2)cc1 | 62% | 59.8% |
| Cc1ccc2oc(-c3ccccc3)c(C(=O)O)c(=O)c2c1 | 29.9% | 39.2% |
| Cc1ccc(-c2nc3ccccc3[nH]2)s1 | 58.9% | 58.2% |
| Cc1cc(C)c2c(N)c(C(=O)Nc3nccs3)sc2n1 | 89.5% | 87.2% |
| CC(C)CC(/C(O)=C(\C#N)c1nc2ccccc2[nH]1)N1C(=O)c2ccccc2C1=O (stereo unspecified) | 66.3% | 61.7% |
| CN1CC(=O)N2C(c3ccc(Cl)cc3)c3[nH]c4ccccc4c3C[C@H]2C1=O (stereo partly specified) | 94.7% | 92.8% |
| O=C(Nc1nc2ccccc2[nH]1)c1ccc(Cl)cc1 | 94.4% | 94.1% |
| COc1ccc2[nH]c(C(=O)Nc3cccc(C)n3)cc2c1 | 58.8% | 59.5% |
| O=C(N/N=C/c1cccnc1)c1ccc2c(c1)OCCO2 | 76.2% | 67% |

| SMILES | activity [1] | activity [2] |
| --- | --- | --- |
| CCOC(=O)c1cc([N+](=O)[O-])cc([N+](=O)[O-])c1Sc1ncnc2nc[nH]c12 | 51.5% | 71.2% |
| COc1ccc(N2Cc3ccc(OC)c(OC)c3C2=O)cc1 | 40.6% | 37.8% |
| Cc1cc(C)c2c(=N)c3ccccc3n(CCCCCCCCn3c4ccccc4c(=N)c4c(C)cc(C)nc43)c2n1 | 78.3% | 98.7% |
| C=CCn1c(C)cc(C(=O)CN2C(=O)c3ccccc3C2=O)c1C | 60.2% | 57.3% |
| Nc1nc(N)c2c(ccc3nccc32)[nH]1 | 73.3% | 78.7% |
| COc1cccc(-n2c(SCC(=O)N3CCCCC3)nc3c([nH]c4ccccc43)c2=O)c1 | 28.7% | 19.4% |
| O=C(Nc1nc2ccccc2s1)c1ccc(OCC2CCCO2)cc1 (stereo unspecified) | 73.5% | 67% |
| CC(=O)Oc1ccccc1/C=C/c1nc2ccccc2c(=O)o1 | 83.7% | 84.8% |
| COc1ccc(/C=C/C(=O)c2ccc([N+](=O)[O-])o2)cc1 | 35.2% | 80.8% |
| COc1ccc(-c2nn(-c3ccccc3)cc2/C=N/NC(=O)c2ccc(Br)o2)cc1 | 79.5% | 32.3% |
| Cc1ccc(Cl)cc1N1CCN(C(=O)c2noc(C)c2[N+](=O)[O-])CC1 | 99.3% | 97.1% |
| CC(C)c1ccc(C(=O)Nc2cccnc2)cc1 | 57.1% | 56.2% |
| O=C(COC(=O)c1ccccc1C(=O)c1ccc(Cl)c([N+](=O)[O-])c1)NC1CC1 | 98.7% | 99.3% |
| COc1cccc(-c2nnc(-c3ccc(C)o3)o2)c1 | 64.9% | 65.2% |
| COc1ccc(NC(=O)c2cc(-c3ccncc3)nc3ccc(Br)cc23)cc1OC | 4.8% | 51.5% |
| COc1ccc(OC)c(NC(=O)c2cc(-c3cc(Cl)ccc3O)n[nH]2)c1 | 33.7% | 34.1% |
| COc1ccc(C=Cc2ccc3ccccc3n2)c(OC)c1 | 79.1% | 68.5% |
| CCc1ccc(C2=NN(C(=O)OC)C(O)(C(F)(F)F)C2)cc1 (stereo unspecified) | 45.8% | 59% |
| COc1ccc(N=C2S/C(=C\c3ccc(Cl)c([N+](=O)[O-])c3)C(=O)N2CCN(C)C)cc1 | 65% | 90.2% |
| COc1ccc2cc(-c3ccccc3)ncc2c1 | 63.8% | 63.7% |
| Brc1ccc(-c2cn3ccccc3n2)s1 | 52.6% | 38.7% |
| COc1ccccc1/C=C/C(=O)Nc1ccc2c(c1)OCCO2 | 66.6% | 73.5% |
| Cc1cccc(N2CCN(S(=O)(=O)c3ccc4c(c3)NC(=O)C(C)S4)CC2)c1C (stereo unspecified) | -0.6% | -25.6% |
| Cc1ccccc1Oc1cc(-n2ncc(Cl)c(Cl)c2=O)ncn1 | 99.7% | 99.5% |
| Cc1ccc(C(=O)Nc2nc3ccccc3c(=O)s2)cc1 | 80.8% | 80% |
| O=C(Nc1nc2ccccc2[nH]1)c1ccccc1OC(F)F | 76% | 82.2% |
